# Compound activity (PubChem BioAssay)
# M18AAP inhibitor = PfM18AAP inhibitors, malaria aminopeptidase, primary screen, biochemical, QFRET, recombinant enzyme; inhibition, % at 7.35 µM; 1.2% of 290,000 active; M18 aspartyl aminopeptidase (Plasmodium falciparum 3D7); AID 1822, 2009; H-Glu-NHMec fluorogenic cleavage;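 active = inhibition above the campaign mean inhibition over all tested compounds plus 3 SD, cut at about 28% in these data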;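 also: 0% = plate median of test compound wells and 100% = 2 mM ZnCl2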
# PAFAH2 FP inh = PAFAH2 enzyme inhibitors, primary screen, biochemical, fluorescence polarization, human | inhibition, % at 3.39 µM | Platelet-activating factor acetylhydrolase 2, cytoplasmic (Homo sapiens), Q99487 | AID 492956, 2010 | recombinant PAFAH2, FP-rhodamine activity probe | 0.99% of 340,000 active;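 active = inhibition above the mean over all tested compounds plus 3 SD, cut at about 30% in these data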;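 also: inhibitors block probe labeling of enzyme so polarization drops; 0% = enzyme with DMSO and 100% = wells lacking PAFAH2 protein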
# Pemphigus Ab inh = inhibitors of pemphigus antibody binding to DSG3, primary screen, biochemical, bead-based, flow cytometry, scFv-GFP | Desmoglein-3 (Homo sapiens), P32926 | DSG3-coupled beads, scFv-anti-DSG3-GFP binding; active compounds read low | binding (percent of control), % at 10 µM | 0.48% of 310,000 active | AID 588358, 2011;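 active = binding more than 3 SD below its plate's average and above zero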;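 also: hits lower antibody fragment binding to DSG3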
# PAFAH1B3 FP inh = PAFAH1B3 enzyme inhibitors, primary screen, biochemical, fluorescence polarization, human. 0.28% of 340,000 active. inhibition, % at 3.39 µM. recombinant PAFAH1B3, FP-rhodamine probe. Platelet-activating factor acetylhydrolase IB subunit alpha1 (Homo sapiens), Q15102;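 active = inhibition above the screen-wide average of all tested compounds plus 3 SD, cut at about 25% in these data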;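 also: 0% = enzyme with DMSO only and 100% = wells lacking PAFAH1B3 protein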
# Target sequence (Q15102 whole entry, looked up): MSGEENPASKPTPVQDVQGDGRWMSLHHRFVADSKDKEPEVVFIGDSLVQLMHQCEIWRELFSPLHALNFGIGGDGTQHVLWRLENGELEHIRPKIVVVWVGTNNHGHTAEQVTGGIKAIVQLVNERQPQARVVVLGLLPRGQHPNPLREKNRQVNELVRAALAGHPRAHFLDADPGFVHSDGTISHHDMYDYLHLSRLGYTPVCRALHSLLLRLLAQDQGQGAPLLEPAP
# PAFAH1B2 FP inh = PAFAH1B2 enzyme inhibitors, primary screen, biochemical, fluorescence polarization, human. inhibition, % at 3.39 µM. recombinant PAFAH1B2, FP-rhodamine activity probe. 1.2% of 340,000 active. AID 492953, 2010;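 active = inhibition above the mean of all tested compounds plus 3 SD, cut at about 24% in these data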;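 also: 0% = enzyme with DMSO and 100% = wells lacking PAFAH1B2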
# Target sequence (P68402 whole entry, looked up): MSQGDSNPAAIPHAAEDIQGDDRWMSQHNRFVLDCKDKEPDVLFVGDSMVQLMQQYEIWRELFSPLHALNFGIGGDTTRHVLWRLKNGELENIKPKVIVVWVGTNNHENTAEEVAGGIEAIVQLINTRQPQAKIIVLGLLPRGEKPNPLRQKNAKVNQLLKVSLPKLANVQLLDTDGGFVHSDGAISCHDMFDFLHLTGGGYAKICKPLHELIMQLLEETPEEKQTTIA
# pPAFAH inh = pPAFAH enzyme inhibitors, primary screen, biochemical, fluorescence polarization, human; Platelet-activating factor acetylhydrolase (Homo sapiens), Q13093; recombinant pPAFAH, FP-rhodamine probe fluorescence polarization; inhibition, % at 3.39 µM; 1.5% of 330,000 active; AID 463082, 2010;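 active = inhibition above the mean inhibition across the screen plus 3 SD, cut at about 25% in these data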;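 also: inhibitors block binding of the rhodamine activity-based probe so polarization drops; 0% = enzyme with DMSO and 100% = wells lacking pPAFAH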
# Starred values were filed as active, the others as inactive; . = no result given. The list is not random: actives were taken first. Their share in the collection is about 3.8%.
SMILES,M18AAP inhibitor,PAFAH2 FP inh,Pemphigus Ab inh,PAFAH1B3 FP inh,PAFAH1B2 FP inh,pPAFAH inh
O=C(NCCN1CCN(Cc2ccccc2)CC1)c1ccc(CS(=O)(=O)c2c(Cl)cccc2Cl)o1,.,.,99,.,.,.
COc1cccc(OC)c1OCC(=O)Nc1ccc(S(=O)(=O)N2CCCC2)cc1,.,6,100,10,6,1
COc1cccc(NC(=O)CN(C)C(=O)c2cc(-c3ccco3)nc3ccccc23)c1,.,8,103,8,-3,9
O=C(O)c1cccc(NC2=C(N3CCOCC3)C(=O)c3ccccc3C2=O)c1,13,18,92,24,5,-3
O=C1Nc2ccc(F)cc2C12Nc1ccccc1-c1nnc(SCc3ccccc3Cl)nc1O2 (stereo unspecified),18,24,116,9,25*,2
CCOC(=O)C1=C(c2ccccc2)NC(=O)NC1c1ccc(O)c(OCC)c1 (stereo unspecified),6,-1,96,4,3,-1
CCN(C(=O)CSc1nc2cc(C(F)(F)F)ccc2n1Cc1ccccc1)C1CCS(=O)(=O)C1 (stereo unspecified),-2,6,90,8,-2,29*
COC(=O)c1ccsc1NS(=O)(=O)c1ccccc1,-12,0,105,5,5,28*
CCOc1ccc(OCCCC(=O)Nc2cc(S(=O)(=O)N3CCOCC3)ccc2N2CCOCC2)cc1,.,0,101,0,-1,.
O=C1NC(CCc2ccccc2)C(=O)N1CCOc1cccc(Br)c1 (stereo unspecified),0,1,112,2,26*,13
COCCNC(=O)CSCc1cc(C)cc(C)c1,3,2,89,4,-2,4
CC12CC3CC(C)(C1)CC(C(=O)NNC(=O)c1ccncc1)(C3)C2,-13,8,111,12,25*,3
Cc1ccc(SCC(=O)O/N=C(\N)c2cccc([N+](=O)[O-])c2)cc1,-1,2,98,3,36*,13
O=C(CCNS(=O)(=O)c1ccc(Cl)cc1)N1CCOCC1,-5,3,107,3,5,4
N=C(N)c1ccc(N=Nc2c(O)ccc3c2[nH]c2ccccc23)cc1,.,10,69*,9,31*,.
O=C(NNC1=Nc2cc([N+](=O)[O-])ccc2OC1)c1ccccc1Cl,11,2,88,4,1,-5
CCCCCCCCCC(=O)O,.,-2,91,3,9,4
COc1ccc(C2=NS(=O)(=O)N(C)C(C(=O)NCc3ccc4c(c3)OCO4)=C2)cc1OC,-2,2,63*,0,0,-1
CC(C)(C)c1ccc(OCC(=O)N2CCN(c3ncccn3)CC2)cc1,4,16,100,-4,3,26*
Cc1cccc(C)c1NC(=O)NS(=O)(=O)c1ccccc1,.,.,102,.,.,.
CC(Sc1ccc(Cl)cc1)C(=O)Nc1ccc(S(=O)(=O)N2CCOCC2)cc1 (stereo unspecified),-2,3,.,13,31*,9
COc1cccc(N=C2NC(=O)/C(=C/c3cc([N+](=O)[O-])ccc3O)S2)c1,2,40*,92,39*,27*,25
COC(=O)c1cc(OC)c(OC)cc1N1C(=O)CC(C)(C)CC1=O,-9,-2,111,15,7,2
COC(=O)c1ccc(C2Nc3cccc4cccc(c34)N2)cc1,1,0,108,11,-1,7
CCOc1ccc2c(c1)C(NC(C)=O)C(=O)N2CCN1CCOCC1 (stereo unspecified),20,-2,81*,-1,2,.
SMILES,M18AAP inhibitor,PAFAH2 FP inh,Pemphigus Ab inh,PAFAH1B3 FP inh,PAFAH1B2 FP inh,pPAFAH inh
NC(=O)c1ccsc1NC(=O)COC(=O)c1cc(=O)[nH]c2ccccc12,.,0,83*,5,-1,3
COc1cc2c(NCCCCCO)ncnc2c(OC)c1OC,.,.,105,.,.,.
CC[C@@H]1C=C(C(=O)O)[C@H](c2ccc(C)cc2)N1S(=O)(=O)c1ccc(C)cc1,.,1,101,7,8,2
Cc1nc2c(C(=O)NCCc3ccccc3Cl)c[nH]n2c(=O)c1Cl,-1,13,140,7,11,25*
O=C(NCC1CCCO1)c1coc2nc3ccccc3nc12 (stereo unspecified),5,0,101,3,1,-3
O=C(NCc1ccco1)c1cccc2c1C(=O)c1ccc(N3CCC(Cc4ccccc4)CC3)cc1S2(=O)=O,.,-13,136,-15,-22,33*
